A short description of assay [1]: ATG_GLI_CIS: Attagene CIS-FACTORIAL HepG2 Assay for human Zinc Finger Protein GLI1 (AID 2282945). The settings on record: HepG2, Attagene cis-factorial reporter mRNA, GLI element; actives raise or lower the signal. The procedure, abridged: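 HepG2 cells transiently transfected with cis-promoter multiplexed reporter units report endogenous transcription factor activity. After 24 h chemical exposure, reporter mRNA was quantified by RT-PCR, 6-FAM labelling, HpaI digestion and capillary electrophoresis, with bidirectional fitting against DMSO.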

Assay [2] deals with Bile acid receptor (Homo sapiens) (UniProt Q96RI1). The assay can be described thus: ATG_IR1_CIS: Attagene CIS-FACTORIAL HepG2 Assay for human Nuclear Receptor Subfamily 1 Group H Member 4 (NR1H4), IR1 submotif (AID 2282946). The settings on record: IR1 reporter transcription, actives raise or lower the signal. The procedure, abridged:
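Transient MRTU transfection, HepG2; 24 h dosing; RNA → RT-PCR → 6-FAM primer extension → HpaI digest → capillary electrophoresis fluorescence. Gain/loss of signal fitted relative to DMSO.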

Assay [3] can be described thus: ATG_GRE_CIS: Attagene CIS-FACTORIAL HepG2 Assay for human Glucocorticoid Response Elements (GRE) (AID 2282947). The settings on record: HepG2 GRE cis-reporter, Attagene multiplex mRNA; actives raise or lower the signal. The procedure, abridged: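 HepG2 cells transiently transfected with multiple cis-promoter reporter units measure endogenous TF activity; 24 h compound exposure. Reporter mRNA quantified by RT-PCR, FAM labelling, HpaI digestion and capillary electrophoresis; bidirectional fit vs DMSO baseline.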

Assay [4] is described as follows: ATG_ISRE_CIS: Attagene CIS-FACTORIAL HepG2 Assay for human Interferon Regulatory Factor 1 (IRF1) binding to an Interferon-Stimulated Response Element (ISRE) (AID 2282948). The settings on record: HepG2 ISRE cis-reporter (Attagene), mRNA transcription readout; actives raise or lower the signal. The procedure, abridged: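 Transiently transfected HepG2 cells carrying cis-element reporter units, dosed 24 hours. Reporter mRNA quantified by RT-PCR, fluorescent primer extension, HpaI digestion and capillary electrophoresis. Bidirectional fitting relative to DMSO.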

A short description of assay [5]: ATG_M_06_CIS: Attagene CIS-FACTORIAL HepG2 Assay for M06 Transcription Factor (Internal Marker) (AID 2282950). The settings on record: HepG2 Attagene CIS-FACTORIAL M06 internal marker reporter; actives raise or lower the signal. The gist of the method: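 HepG2 liver cells, 24 h exposure. Reporter transcripts from transfected cis-element constructs quantified by RT-PCR/capillary electrophoresis fluorescence. Bidirectional curve fit against DMSO.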

In assay [6] the target is Hypoxia-inducible factor 1-alpha (Homo sapiens) (UniProt Q16665). The assay can be described thus: ATG_HIF1a_CIS: Attagene CIS-FACTORIAL HepG2 Assay for human Hypoxia Inducible Factor 1 (HIF1A) (AID 2282951). The settings on record: HepG2 Attagene cis-factorial HIF1a reporter transcription; actives raise or lower the signal. The gist of the method: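 HepG2 cells transiently transfected with multiple cis-regulated reporter transcription units measure endogenous transcription factor activity. After 24 h exposure, reporter mRNA is quantified by RT-PCR with 6-FAM labelling, HpaI digestion and capillary electrophoresis. Bidirectional fitting against DMSO.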
Chain of Hypoxia-inducible factor 1-alpha (Homo sapiens) (Q16665 whole entry, looked up): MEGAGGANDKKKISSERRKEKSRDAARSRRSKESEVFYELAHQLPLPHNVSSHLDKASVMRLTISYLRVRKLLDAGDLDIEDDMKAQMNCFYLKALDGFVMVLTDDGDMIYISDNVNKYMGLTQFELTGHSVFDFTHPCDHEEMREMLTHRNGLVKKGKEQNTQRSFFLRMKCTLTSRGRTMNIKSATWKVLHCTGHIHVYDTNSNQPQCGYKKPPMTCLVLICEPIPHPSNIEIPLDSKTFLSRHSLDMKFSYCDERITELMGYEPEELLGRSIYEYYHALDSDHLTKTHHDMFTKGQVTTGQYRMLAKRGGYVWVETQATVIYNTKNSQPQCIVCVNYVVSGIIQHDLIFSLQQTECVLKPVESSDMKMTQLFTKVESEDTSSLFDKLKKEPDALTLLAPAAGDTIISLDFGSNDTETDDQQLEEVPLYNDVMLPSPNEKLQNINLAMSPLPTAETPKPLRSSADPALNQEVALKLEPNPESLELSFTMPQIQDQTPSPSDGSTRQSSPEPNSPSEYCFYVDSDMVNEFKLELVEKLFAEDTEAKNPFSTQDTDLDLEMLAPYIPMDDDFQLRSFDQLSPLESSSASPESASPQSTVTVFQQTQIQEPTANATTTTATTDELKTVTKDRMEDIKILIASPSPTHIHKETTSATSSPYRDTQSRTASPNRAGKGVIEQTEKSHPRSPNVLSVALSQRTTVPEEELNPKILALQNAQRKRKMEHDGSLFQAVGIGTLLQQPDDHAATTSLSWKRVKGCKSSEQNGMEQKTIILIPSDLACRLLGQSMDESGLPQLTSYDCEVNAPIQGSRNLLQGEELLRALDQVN

In assay [7] the target is Hepatocyte nuclear factor 6 (Homo sapiens) (UniProt Q9UBC0). As to the kind of experiment: ATG_HNF6_CIS: Attagene CIS-FACTORIAL HepG2 Assay for human Hepatocyte Nuclear Factor 6 (HNF6) (AID 2282952). The settings on record: HepG2 Attagene cis-factorial HNF6 reporter transcription; actives raise or lower the signal. The procedure, abridged: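 HepG2 cells transiently transfected with cis-element-driven multiple reporter transcription units, dosed 24 h; reporter mRNA quantified by RT-PCR, FAM primer extension, HpaI digestion and capillary electrophoresis; bidirectional fit versus DMSO baseline.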
Chain of Hepatocyte nuclear factor 6 (Homo sapiens) (Q9UBC0 whole entry, looked up): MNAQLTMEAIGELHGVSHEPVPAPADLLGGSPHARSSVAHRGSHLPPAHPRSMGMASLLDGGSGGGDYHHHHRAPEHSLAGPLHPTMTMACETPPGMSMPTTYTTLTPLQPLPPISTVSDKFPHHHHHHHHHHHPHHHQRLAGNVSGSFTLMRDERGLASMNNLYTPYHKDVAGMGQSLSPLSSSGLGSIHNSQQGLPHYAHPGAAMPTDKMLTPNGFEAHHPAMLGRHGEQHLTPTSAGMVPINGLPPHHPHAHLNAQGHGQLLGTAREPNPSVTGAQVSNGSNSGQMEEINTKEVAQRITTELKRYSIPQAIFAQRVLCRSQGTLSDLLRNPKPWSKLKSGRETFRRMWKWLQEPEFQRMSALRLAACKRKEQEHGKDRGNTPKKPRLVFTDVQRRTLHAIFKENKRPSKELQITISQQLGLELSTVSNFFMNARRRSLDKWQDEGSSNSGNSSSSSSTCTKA

Assay [8] addresses Heat shock factor protein 1 (Homo sapiens) (UniProt Q00613). The assay can be described thus: ATG_HSE_CIS: Attagene CIS-FACTORIAL HepG2 Assay for human Heat Shock Transcription Factor 1 (HSE) (AID 2282953). The settings on record: HepG2 HSE cis-reporter, Attagene RNA transcription; actives raise or lower the signal. The procedure, abridged: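 Endogenous transcription factor activity captured via cis-promoter reporter units transfected into HepG2; treatment lasted 24 h. Fluorescence intensity of reporter fragments analysed with bidirectional curve fitting, DMSO baseline.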

Assay [9] is described as follows: ATG_MRE_CIS: Attagene CIS-FACTORIAL HepG2 Assay for human Metal Responsive Element (MRE) (AID 2282954). The settings on record: HepG2 MRE cis-reporter transcription, Attagene multiplex; actives raise or lower the signal. The procedure, abridged: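 HepG2 cells transiently transfected with multiple cis-element reporter units measure endogenous MTF1-driven transcription. After 24 h compound exposure, reporter mRNA is quantified by RT-PCR with 6-FAM labelling, HpaI digestion and capillary electrophoresis; bidirectional fits versus DMSO.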

A short description of assay [10]: ATG_M_32_CIS: Attagene CIS-FACTORIAL HepG2 Assay for M32 Transcription Factor (Internal Marker) (AID 2282949).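 Note: background control marker of the multiplexed CIS panel rather than a real target.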 The settings on record: HepG2 Attagene cis-factorial M32 reporter, mRNA; actives raise or lower the signal. The gist of the method:
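Internal background marker read-out: RT-PCR/capillary electrophoresis fluorescence of reporter transcripts from transiently transfected HepG2 cells after 24 h chemical exposure. Activity fitted bidirectionally relative to DMSO negative control.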

Where “and” joins values, the source holds several entries; their conditions need not be identical. Equal values may be shown once. Some structures have more than one record in an assay (separate samples or runs), and their calls can disagree. Calls of active or inactive are those of the source. Rule for the calls: active = hit-call score of the fitted dose curve at least 0.9, where 1 is the maximum; inactive = score below 0.9.

Chain of Heat shock factor protein 1 (Homo sapiens) (Q00613 whole entry, looked up, the tested form may be a part): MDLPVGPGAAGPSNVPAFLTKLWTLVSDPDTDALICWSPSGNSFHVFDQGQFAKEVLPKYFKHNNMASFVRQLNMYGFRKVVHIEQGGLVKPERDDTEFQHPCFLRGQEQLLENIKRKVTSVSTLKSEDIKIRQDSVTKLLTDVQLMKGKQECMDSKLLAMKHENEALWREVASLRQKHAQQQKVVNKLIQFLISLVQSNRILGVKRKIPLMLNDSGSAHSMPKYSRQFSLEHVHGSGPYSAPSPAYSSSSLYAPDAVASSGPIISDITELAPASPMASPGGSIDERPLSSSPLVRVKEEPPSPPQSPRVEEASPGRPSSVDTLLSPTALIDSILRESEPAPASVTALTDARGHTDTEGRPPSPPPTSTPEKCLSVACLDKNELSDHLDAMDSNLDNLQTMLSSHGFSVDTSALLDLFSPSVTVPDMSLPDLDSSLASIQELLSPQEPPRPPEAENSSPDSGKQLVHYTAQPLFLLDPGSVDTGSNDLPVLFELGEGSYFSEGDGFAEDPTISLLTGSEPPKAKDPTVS
Chain of Bile acid receptor (Homo sapiens) (Q96RI1 whole entry, looked up): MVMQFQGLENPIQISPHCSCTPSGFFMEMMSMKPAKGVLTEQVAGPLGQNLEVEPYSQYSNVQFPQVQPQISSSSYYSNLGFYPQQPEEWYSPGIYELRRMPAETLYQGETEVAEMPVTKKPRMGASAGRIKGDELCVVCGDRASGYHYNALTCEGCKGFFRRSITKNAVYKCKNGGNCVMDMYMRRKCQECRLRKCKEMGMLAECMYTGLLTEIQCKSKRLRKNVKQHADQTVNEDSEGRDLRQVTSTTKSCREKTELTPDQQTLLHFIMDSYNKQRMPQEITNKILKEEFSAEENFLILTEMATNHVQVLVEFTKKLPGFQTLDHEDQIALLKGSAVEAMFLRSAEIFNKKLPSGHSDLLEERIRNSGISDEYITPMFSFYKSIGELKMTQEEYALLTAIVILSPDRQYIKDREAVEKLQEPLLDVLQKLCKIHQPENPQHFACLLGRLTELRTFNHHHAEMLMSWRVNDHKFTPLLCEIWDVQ

`N#Cc1c(Cl)c(Cl)c(Cl)c(C#N)c1Cl`: the result in assay [1], in assay [2], in assay [3], in assay [4], in assay [5] and in [6] was inactive. The compound was called inactive in assay [7], in [8] and in [9].
With `O=S1OCC2C(CO1)C1(Cl)C(Cl)=C(Cl)C2(Cl)C1(Cl)Cl` (stereo not given), the call in assay [1], in assay [2], in assay [3], in assay [4], in assay [5] and in assay [6] was inactive. Further, the result in assay [7], in [8] and in assay [9] was inactive.
As usually defined, the AC50 is the concentration at which the activity in the assay is half-maximal. With `Oc1ccc(Cl)cc1Cc1ccccc1`, the AC50 in assay [1] is 16.4 µM (active); in assay [8] it was 17.3 µM (active); in [9], 16 µM (active). Moreover, the compound was classed as inactive in assay [1], in assay [3], in [4], in assay [5], in assay [6] and in assay [7]. In addition, the compound was called inactive in assay [8] and in assay [9].
Consider `CCc1ccc(C(=O)NN(C(=O)c2cc(C)cc(C)c2)C(C)(C)C)cc1`, for which the result in assay [1], in [2], in assay [3], in assay [4], in [5] and in assay [6] was inactive. In addition, the compound was called inactive in [7] and in assay [8]. Further, the AC50 in assay [9] was 18.2 µM (active).
For the compound `OCCOc1ccccc1`, the compound was classed as inactive in [1], in assay [2], in assay [3], in assay [4], in [10] and in [5]. Besides, the call in [6], in [7], in [8] and in assay [9] was inactive.
With `CC1(c2ccc(Oc3ccccc3)cc2)OC(=O)N(Nc2ccccc2)C1=O` (stereo not given), the compound was called inactive in assay [1], in assay [2], in assay [3], in assay [4], in [5] and in assay [6]. Further, the outcome in assay [7], in [8] and in [9] was inactive.
Regarding `CC(C)(C)C(O)/C(=C\c1ccc(Cl)cc1Cl)n1cncn1` (stereo not given), the outcome in assay [1], in assay [2], in [3], in assay [4], in assay [5] and in assay [6] was inactive. Moreover, the compound was called inactive in assay [7] and in assay [8]. For the same compound, the AC50 in [9] is 5 µM (active).
With `CCS(=O)(=O)c1cccnc1S(=O)(=O)NC(=O)Nc1nc(OC)cc(OC)n1`, the result in assay [1], in [2], in assay [3], in assay [4], in assay [5] and in [6] was inactive. Also, the result in [7], in [8] and in [9] was inactive.
Consider `O=C(Nc1ccccc1)Nc1cnns1`, for which the AC50 is 50 µM (active) in [1], 50 µM (active) in assay [2], 93.4 µM (active) in assay [8] and 50 µM (active) in assay [9]. Moreover, the result in [3], in assay [4], in assay [5], in assay [6] and in assay [7] was inactive.
`COC(=O)c1ccccc1CS(=O)(=O)NC(=O)Nc1nc(OC)cc(OC)n1`: the outcome in assay [1], in [2], in assay [3], in assay [4], in [5] and in [6] was inactive. Further, the call in assay [7], in [8] and in [9] was inactive.
Take `CNC(=O)/C=C(\C)OP(=O)(OC)OC`: the compound was called inactive in assay [1], in assay [2], in [3], in assay [4], in assay [10] and in [5]. Further, the result in assay [6], in assay [7], in assay [8] and in assay [9] was inactive.
With `Cc1cc(C)nc(NC(=O)NS(=O)(=O)c2ccccc2C(=O)OC2COC2)n1`, the compound was classed as inactive in assay [1], in assay [2], in assay [3], in assay [4], in assay [10] and in assay [5]. For the same compound, the result in assay [6] and in [7] was inactive. The AC50 is 76.2 µM (active) in assay [8] and 80.5 µM (active) in assay [9].
`CCC(C)(C)C(=O)OC1=C(c2ccc(Cl)cc2Cl)C(=O)OC12CCCCC2`: the call in assay [1], in assay [2], in assay [3], in assay [4], in assay [5] and in [6] was inactive. For the same compound, the compound was classed as inactive in assay [7], in assay [8] and in assay [9].
Turning to `CN1CSC(=S)N(C)C1`, the result in assay [1], in [2], in assay [3], in assay [4], in assay [10] and in assay [5] was inactive. Moreover, the outcome in assay [6], in assay [7] and in assay [8] was inactive. Moreover, the AC50 in [9] is 50 µM (active).
As to `CCC(C)(NC(=O)c1cc(Cl)c(C)c(Cl)c1)C(=O)CCl` (stereo not given), the call in assay [1], in assay [2], in assay [3], in assay [4], in [5] and in [6] was inactive. The call in [7], in assay [8] and in assay [9] was inactive.
`COc1cc(OC)nc(NC(=O)NS(=O)(=O)c2cc(NC=O)ccc2C(=O)N(C)C)n1`: the compound was classed as inactive in assay [1], in assay [2], in assay [3], in assay [4], in [5] and in assay [6]. Moreover, the result in assay [7], in [8] and in assay [9] was inactive.
Consider `ClC1C(Cl)C(Cl)C(Cl)C(Cl)C1Cl` (stereo not given), for which the call in [1], in [2], in assay [4], in [5], in assay [6] and in assay [7] was inactive. In addition, the compound was classed as inactive in assay [8] and in assay [9]. The AC50 in assay [4] was 161 µM (active) and 58.2 µM (active); in [9], 17.1 µM (active) and 100 µM (active) and 33.7 µM (active).
Consider `CC(C)N(C(=O)COc1nnc(C(F)(F)F)s1)c1ccc(F)cc1`, for which the call in assay [1], in assay [2], in [3], in assay [4], in [5] and in assay [6] was inactive. Further, the compound was classed as inactive in assay [7], in [8] and in [9].
As for `Oc1cc(Cl)ccc1Oc1ccc(Cl)cc1Cl`, the outcome in assay [1], in [2], in [3], in assay [4], in assay [5] and in assay [6] was inactive. In addition, the outcome in [7], in [8] and in [9] was inactive. Besides, the AC50 is 11.1 µM (active) in assay [3]; 13.5 µM (active) [middle of 4 runs] in [4]; 17.4 µM (active) and 9.05 µM (active) in [8]; 15.3 µM (active) [middle of 6 runs] in [9].
With `COC(=O)c1ccccc1S(=O)(=O)NC(=O)N(C)c1nc(C)nc(OC)n1`, the compound was called inactive in assay [1], in [2], in assay [3], in assay [4], in assay [5] and in assay [6]. Also, the compound was called inactive in [7], in assay [8] and in assay [9].
With `Cc1[nH]c(=O)n(C(C)(C)C)c(=O)c1Cl`, the result in [1], in [2], in assay [4], in assay [10], in assay [5] and in assay [6] was inactive. For the same compound, the compound was classed as inactive in assay [7] and in assay [8]. Also, the AC50 in assay [9] was 50 µM (active).
`CCN(CC)C(=O)SCc1ccc(Cl)cc1`: the call in assay [1], in [2], in [3], in assay [4], in [5] and in assay [6] was inactive. Also, the compound was called inactive in [7] and in assay [8]. Also, the AC50 in [9] is 65.9 µM (active).
With `CCCN(CCOc1c(Cl)cc(Cl)cc1Cl)C(=O)n1ccnc1`, the compound was classed as inactive in assay [1], in assay [2], in assay [3], in assay [4], in [10] and in assay [5]. The outcome in [6], in assay [7], in [8] and in [9] was inactive. Moreover, the AC50 in assay [8] is 2.61 µM (active); in assay [9], 18.6 µM (active).
For `CCOc1nc(NC)nc(NC(=O)NS(=O)(=O)c2ccccc2C(=O)OC)n1`, the compound was called inactive in [1], in assay [2], in assay [3], in assay [4], in assay [5] and in assay [6]. Also, the compound was classed as inactive in assay [7], in assay [8] and in [9].

For the origin of these results see PubChem BioAssay (EPA / NIEHS).
